Values joined by “and” are separate entries in the source; they are usually repeats but may differ in a detail not shown here. Equal entries are not always repeated. The source holds several records for some structures; these can differ, active in one and inactive in another. Active and inactive are the calls of the source. Rule for the calls: active = hit-call score of the fitted dose curve at least 0.9, where 1 is the maximum; inactive = score below 0.9.
Experiments:
[1] = ATG_E_Box_CIS: Attagene CIS-FACTORIAL HepG2 Assay for human Enhancer Box (E-box) (AID 2282936); settings: HepG2 E-box cis-reporter transcription, actives raise or lower the signal
Method in brief: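 Fluorescent reporter fragments separated by capillary electrophoresis gave the signal; mRNA came from HepG2 cells transfected with cis-element reporters and treated 24 h. Curves fitted bidirectionally relative to DMSO controls.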

[2] = ATG_M_61_CIS: Attagene CIS-FACTORIAL HepG2 Assay for M61 Transcription Factor (Internal Marker) (AID 2282937); settings: HepG2 Attagene CIS-FACTORIAL M61 internal marker reporter; actives raise or lower the signal
Method in brief: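 Human liver HepG2, transient MRTU transfection (cis promoter elements), 24 h compound. Total RNA → oligo(dT) RT → PCR → FAM label → HpaI → CE. Internal background marker; bidirectional fitting, DMSO = baseline.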

[3] = ATG_EGR_CIS: Attagene CIS-FACTORIAL HepG2 Assay for human Early Growth Response 1 (EGR1) (AID 2282938); settings: HepG2 Attagene CIS-FACTORIAL EGR reporter mRNA; actives raise or lower the signal
Method in brief: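 Transient transfection of human HepG2 with multiple cis-regulated reporter units, chemical exposure 24 h, total RNA isolated. Reverse transcription, PCR, fluorescent labelling and capillary electrophoresis quantify reporter transcripts; activity fitted bidirectionally against DMSO.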

[4] = ATG_M_19_CIS: Attagene CIS-FACTORIAL HepG2 Assay for M19 Transcription Factor (Internal Marker) (AID 2282939); settings: HepG2 Attagene CIS-FACTORIAL M19 internal marker reporter; actives raise or lower the signal
Method in brief: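 Signals come from fluorescence of labelled reporter-specific PCR fragments resolved by capillary electrophoresis, following 24 h treatment of HepG2 cells transfected with cis-promoter reporter units; activity was fitted in both directions relative to DMSO.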

[5] = ATG_ERE_CIS: Attagene CIS-FACTORIAL HepG2 Assay for Estrogen Response Element (ERE) (AID 2282940); settings: HepG2 ERE cis-reporter, Attagene RNA transcript; actives raise or lower the signal
Method in brief: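 Fluorescence of capillary-separated, FAM-labelled reporter cDNA fragments indicates reporter mRNA levels in HepG2 cells exposed to chemicals for 24 h. Transient transfection with cis-regulated units; data fitted in both directions against DMSO.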

[6] = ATG_Ets_CIS: Attagene CIS-FACTORIAL HepG2 Assay for human Erythroblast Transformation Specific (ETS) (AID 2282941); settings: HepG2 ETS cis-reporter transcription, actives raise or lower the signal
Method in brief: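 Multiplexed reporter transcript profiling: HepG2, 24 h treatment, total RNA to cDNA, PCR, 6-FAM labelling, HpaI cut, capillary electrophoresis. Gain- or loss-of-signal fitted against DMSO.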

[7] = biological target: Hepatocyte nuclear factor 3-beta (Homo sapiens) (UniProt Q9Y261); test: ATG_FoxA2_CIS: Attagene CIS-FACTORIAL HepG2 Assay for human Forkhead box A2 (FOXA2) (AID 2282942); settings: HepG2 cis-reporter transcription factor activity, 24 h; actives raise or lower the signal
Method in brief: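 Transient MRTU transfection of HepG2 liver cells; 24 h treatment; total RNA → oligo(dT) RT → PCR → FAM primer extension → HpaI cut → CE. Bidirectional fit vs DMSO.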

[8] = ATG_FoxO_CIS: Attagene CIS-FACTORIAL HepG2 Assay for human Forkhead box O (FoxO) (AID 2282943); settings: HepG2 Attagene cis-reporter, FoxO element, mRNA; actives raise or lower the signal
Method in brief: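 Endogenous transcription factor activity read from multiplexed cis-promoter reporter transcripts in transiently transfected HepG2, 24 h after dosing. Reporter RNA measured via RT-PCR plus capillary electrophoresis of FAM-labeled products; gain or loss relative to DMSO.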

[9] = ATG_GATA_CIS: Attagene CIS-FACTORIAL HepG2 Assay for human GATA Binding Protein (AID 2282944); settings: HepG2 GATA cis-element reporter, Attagene multiplex mRNA; actives raise or lower the signal
Method in brief: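 After transfecting HepG2 cells with multiple cis-regulated reporter units, chemicals are dosed for 24 h; isolated RNA undergoes RT-PCR and fluorescent labeling before capillary electrophoresis, with activity expressed against DMSO.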

[10] = ATG_GLI_CIS: Attagene CIS-FACTORIAL HepG2 Assay for human Zinc Finger Protein GLI1 (AID 2282945); settings: HepG2, Attagene cis-factorial reporter mRNA, GLI element; actives raise or lower the signal
Method in brief: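 Bidirectional curve fits relative to DMSO, using reporter mRNA levels from RT-PCR plus capillary electrophoresis. Cells were HepG2 transiently carrying cis-regulated reporter constructs, harvested 24 h after dosing.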

[11] = biological target: Bile acid receptor (Homo sapiens) (UniProt Q96RI1); test: ATG_IR1_CIS: Attagene CIS-FACTORIAL HepG2 Assay for human Nuclear Receptor Subfamily 1 Group H Member 4 (NR1H4), IR1 submotif (AID 2282946); settings: IR1 reporter transcription, actives raise or lower the signal
Method in brief: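 HepG2 cells transiently transfected with multiplexed cis-element reporter units read endogenous transcription factor activity. After 24 h compound exposure, reporter mRNA was quantified by RT-PCR, fluorescent labelling, HpaI digestion and capillary electrophoresis; bidirectional fitting versus DMSO baseline.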

[12] = ATG_ISRE_CIS: Attagene CIS-FACTORIAL HepG2 Assay for human Interferon Regulatory Factor 1 (IRF1) binding to an Interferon-Stimulated Response Element (ISRE) (AID 2282948); settings: HepG2 ISRE cis-reporter (Attagene), mRNA transcription readout; actives raise or lower the signal
Method in brief: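 Signal reflects induction or loss of ISRE-linked reporter mRNA in transiently transfected HepG2 cells after a 24 h treatment, detected by fluorescent RT-PCR fragments on capillary electrophoresis and normalised to DMSO.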

[13] = ATG_M_32_CIS: Attagene CIS-FACTORIAL HepG2 Assay for M32 Transcription Factor (Internal Marker) (AID 2282949); settings: HepG2 Attagene cis-factorial M32 reporter, mRNA; actives raise or lower the signal;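 note: background control marker of the multiplexed CIS panel rather than a real target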
Method in brief: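 Using DMSO as baseline, bidirectional curve fits were applied to reporter mRNA signals. These came from transiently transfected HepG2 cells exposed for 24 h, with RNA analysed by RT-PCR, FAM primer extension, HpaI digestion and CE.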

[14] = ATG_M_06_CIS: Attagene CIS-FACTORIAL HepG2 Assay for M06 Transcription Factor (Internal Marker) (AID 2282950); settings: HepG2 Attagene CIS-FACTORIAL M06 internal marker reporter; actives raise or lower the signal
Method in brief: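 HepG2 liver cells, 24 h exposure. Reporter transcripts from transfected cis-element constructs quantified by RT-PCR/capillary electrophoresis fluorescence. Bidirectional curve fit against DMSO.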

[15] = biological target: Hypoxia-inducible factor 1-alpha (Homo sapiens) (UniProt Q16665); test: ATG_HIF1a_CIS: Attagene CIS-FACTORIAL HepG2 Assay for human Hypoxia Inducible Factor 1 (HIF1A) (AID 2282951); settings: HepG2 Attagene cis-factorial HIF1a reporter transcription; actives raise or lower the signal
Method in brief: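 Transient MRTU transfection of human HepG2 liver cells, 24 h compound treatment, then total RNA isolation, oligo(dT) reverse transcription, PCR amplification, fluorescent labelling and capillary electrophoresis of reporter fragments. Gain or loss relative to DMSO.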

[16] = biological target: Hepatocyte nuclear factor 6 (Homo sapiens) (UniProt Q9UBC0); test: ATG_HNF6_CIS: Attagene CIS-FACTORIAL HepG2 Assay for human Hepatocyte Nuclear Factor 6 (HNF6) (AID 2282952); settings: HepG2 Attagene cis-factorial HNF6 reporter transcription; actives raise or lower the signal
Method in brief: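 First, HepG2 cells were transfected with the multiplexed cis reporter library and dosed with chemical for 24 h. Next, RNA was reverse-transcribed, PCR-amplified and fluorescently labelled. Finally, HpaI-digested fragments were read by capillary electrophoresis.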

[17] = biological target: Heat shock factor protein 1 (Homo sapiens) (UniProt Q00613); test: ATG_HSE_CIS: Attagene CIS-FACTORIAL HepG2 Assay for human Heat Shock Transcription Factor 1 (HSE) (AID 2282953); settings: HepG2 HSE cis-reporter, Attagene RNA transcription; actives raise or lower the signal
Method in brief: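 Endogenous transcription factor activity captured via cis-promoter reporter units transfected into HepG2; treatment lasted 24 h. Fluorescence intensity of reporter fragments analysed with bidirectional curve fitting, DMSO baseline.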

[18] = ATG_MRE_CIS: Attagene CIS-FACTORIAL HepG2 Assay for human Metal Responsive Element (MRE) (AID 2282954); settings: HepG2 MRE cis-reporter transcription, Attagene multiplex; actives raise or lower the signal
Method in brief: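 Multiplexed cis-reporter assay in human HepG2 liver cells, 24 h incubation with test chemical. Reporter transcripts measured by RT-PCR and capillary electrophoresis; values from bidirectional curve fitting versus DMSO.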

[19] = ATG_PBREM_CIS: Attagene CIS-FACTORIAL HepG2 Assay for human Phenobarbital-responsive Enhancer Module (PBREM) (AID 2282955); settings: HepG2 PBREM cis-reporter, Attagene multiplexed transcription; actives raise or lower the signal
Method in brief: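 Endogenous transcription factors in human liver HepG2 cells drive a PBREM cis-element reporter, whose transcript level after 24 h treatment is quantified by RT-PCR with capillary electrophoresis; activity fitted in both directions against DMSO.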

[20] = ATG_GRE_CIS: Attagene CIS-FACTORIAL HepG2 Assay for human Glucocorticoid Response Elements (GRE) (AID 2282947); settings: HepG2 GRE cis-reporter, Attagene multiplex mRNA; actives raise or lower the signal
Method in brief: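 Multiplexed cis-reporter mRNA induction, HepG2, 24 h post-dose. RT-PCR, FAM-labelled, HpaI-digested amplicons by CE. Bidirectional fit vs DMSO.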

Measured: AC50

Hepatocyte nuclear factor 6 (Homo sapiens), sequence (Q9UBC0 whole entry, looked up, the tested form may be a part): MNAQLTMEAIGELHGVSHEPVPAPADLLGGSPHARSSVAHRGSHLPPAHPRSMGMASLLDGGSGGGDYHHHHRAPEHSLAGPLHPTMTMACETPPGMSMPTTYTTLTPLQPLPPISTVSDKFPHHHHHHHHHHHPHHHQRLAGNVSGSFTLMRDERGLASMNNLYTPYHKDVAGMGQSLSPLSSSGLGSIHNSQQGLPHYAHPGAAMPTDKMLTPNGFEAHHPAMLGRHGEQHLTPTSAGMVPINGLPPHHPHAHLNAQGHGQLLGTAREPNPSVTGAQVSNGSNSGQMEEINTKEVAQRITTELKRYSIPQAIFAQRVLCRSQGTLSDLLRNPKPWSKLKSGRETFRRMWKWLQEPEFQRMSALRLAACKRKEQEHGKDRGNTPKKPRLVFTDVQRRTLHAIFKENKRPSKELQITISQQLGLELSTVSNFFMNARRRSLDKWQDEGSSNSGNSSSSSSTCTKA
Bile acid receptor (Homo sapiens), sequence (Q96RI1 whole entry, looked up): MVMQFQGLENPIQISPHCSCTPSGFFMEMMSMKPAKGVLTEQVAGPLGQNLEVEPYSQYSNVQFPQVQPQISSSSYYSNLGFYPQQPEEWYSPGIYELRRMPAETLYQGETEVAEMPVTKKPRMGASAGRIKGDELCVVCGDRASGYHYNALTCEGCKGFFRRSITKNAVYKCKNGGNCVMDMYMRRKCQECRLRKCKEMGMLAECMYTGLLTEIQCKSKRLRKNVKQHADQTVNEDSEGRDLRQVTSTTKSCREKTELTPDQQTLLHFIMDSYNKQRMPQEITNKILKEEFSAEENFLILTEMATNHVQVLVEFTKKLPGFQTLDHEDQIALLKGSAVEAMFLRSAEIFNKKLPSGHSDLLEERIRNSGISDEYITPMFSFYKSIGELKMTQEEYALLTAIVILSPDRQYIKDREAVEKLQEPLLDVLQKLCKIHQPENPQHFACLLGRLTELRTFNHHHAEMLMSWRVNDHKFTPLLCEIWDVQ
Hypoxia-inducible factor 1-alpha (Homo sapiens), sequence (Q16665 whole entry, looked up, the tested form may be a part): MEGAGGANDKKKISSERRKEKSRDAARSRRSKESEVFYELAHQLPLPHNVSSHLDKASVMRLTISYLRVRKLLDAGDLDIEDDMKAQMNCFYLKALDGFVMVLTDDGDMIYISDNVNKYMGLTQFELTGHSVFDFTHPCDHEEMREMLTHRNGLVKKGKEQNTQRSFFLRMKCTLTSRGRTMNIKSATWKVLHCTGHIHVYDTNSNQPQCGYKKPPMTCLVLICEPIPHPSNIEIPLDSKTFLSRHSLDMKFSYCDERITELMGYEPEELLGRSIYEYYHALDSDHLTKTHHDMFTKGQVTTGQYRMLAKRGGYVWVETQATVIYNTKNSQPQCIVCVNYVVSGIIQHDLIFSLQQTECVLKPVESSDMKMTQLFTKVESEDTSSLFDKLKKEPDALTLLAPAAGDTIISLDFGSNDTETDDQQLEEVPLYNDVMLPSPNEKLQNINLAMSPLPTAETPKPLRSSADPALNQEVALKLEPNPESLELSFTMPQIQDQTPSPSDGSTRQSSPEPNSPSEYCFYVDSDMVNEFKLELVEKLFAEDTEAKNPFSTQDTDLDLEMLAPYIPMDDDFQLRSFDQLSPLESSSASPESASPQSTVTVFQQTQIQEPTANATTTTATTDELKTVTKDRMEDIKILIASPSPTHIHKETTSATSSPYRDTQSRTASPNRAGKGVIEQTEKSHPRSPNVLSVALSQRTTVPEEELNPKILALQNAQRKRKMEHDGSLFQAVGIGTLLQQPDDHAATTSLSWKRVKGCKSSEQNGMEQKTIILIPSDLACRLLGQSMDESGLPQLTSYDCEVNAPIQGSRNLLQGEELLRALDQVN
Heat shock factor protein 1 (Homo sapiens), sequence (Q00613 whole entry, looked up, the tested form may be a part): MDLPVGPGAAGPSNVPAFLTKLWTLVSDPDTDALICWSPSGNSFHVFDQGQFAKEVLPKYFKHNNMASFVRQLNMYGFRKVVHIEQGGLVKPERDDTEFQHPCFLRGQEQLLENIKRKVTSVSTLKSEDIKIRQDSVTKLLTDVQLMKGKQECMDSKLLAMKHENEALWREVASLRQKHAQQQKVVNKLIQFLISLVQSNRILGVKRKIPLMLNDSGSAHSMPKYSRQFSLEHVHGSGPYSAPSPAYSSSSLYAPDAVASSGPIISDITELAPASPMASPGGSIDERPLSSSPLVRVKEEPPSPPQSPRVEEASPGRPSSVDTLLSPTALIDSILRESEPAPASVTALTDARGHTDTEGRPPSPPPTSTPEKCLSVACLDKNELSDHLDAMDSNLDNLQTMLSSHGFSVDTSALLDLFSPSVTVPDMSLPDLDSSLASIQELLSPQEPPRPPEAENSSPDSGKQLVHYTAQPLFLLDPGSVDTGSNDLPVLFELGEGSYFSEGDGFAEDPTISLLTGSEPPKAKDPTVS
Hepatocyte nuclear factor 3-beta (Homo sapiens), sequence (Q9Y261 whole entry, looked up): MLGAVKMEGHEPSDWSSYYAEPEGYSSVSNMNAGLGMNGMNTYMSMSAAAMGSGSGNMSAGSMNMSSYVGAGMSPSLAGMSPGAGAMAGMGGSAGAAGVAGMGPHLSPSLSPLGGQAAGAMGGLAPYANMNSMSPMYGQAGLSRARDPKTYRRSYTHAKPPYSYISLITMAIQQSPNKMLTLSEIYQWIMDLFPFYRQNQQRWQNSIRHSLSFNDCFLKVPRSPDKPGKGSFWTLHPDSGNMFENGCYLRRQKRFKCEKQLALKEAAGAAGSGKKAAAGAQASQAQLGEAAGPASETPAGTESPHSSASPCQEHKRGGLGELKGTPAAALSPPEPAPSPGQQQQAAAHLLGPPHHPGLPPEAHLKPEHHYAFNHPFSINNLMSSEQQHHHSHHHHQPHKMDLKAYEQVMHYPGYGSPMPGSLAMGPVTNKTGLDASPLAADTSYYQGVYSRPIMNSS

O=[N+]([O-])C(Br)(CO)CO
active: [3] 100 µM | [10] 169 µM | [12] 164 µM | [15] 25 µM | [17] 158 µM
not listed: [20]
inactive: all other assays above

Cc1ccc([N+](=O)[O-])cc1
not listed: [11] | [19]
inactive: all other assays above

OCCOCCO
not listed: [17] | [19]
inactive: all other assays above

CCNS(=O)(=O)C(F)(F)C(F)(F)C(F)(F)C(F)(F)C(F)(F)C(F)(F)C(F)(F)C(F)(F)F
inactive: [1] | [2] | [3] | [4] | [6] | [7] | [8] | [9] | [10] | [11] | [12] | [13] | [14] | [15] | [16] | [18]
active: [3] 96.5 µM | [9] 138 µM | [10] 96.5 µM | [17] 130 µM and 218 µM and 80.8 µM | [18] 114 µM and 150 µM

CNC(=O)Oc1cccc2c1OC(C)(C)C2
not listed: [11]
inactive: all other assays above

O=C(Nc1ccccc1)c1ccccc1I
active: [5] 30.3 µM
not listed: [11]
inactive: all other assays above

O=C(Oc1ccc(Br)cc1)N1CCN2CCC1CC2
active: [15] 34.6 µM
not listed: [11] | [19]
inactive: all other assays above

CCOc1cccc(C2(N3CCN(c4ccccc4)CC3)CCC(C)CC2)c1 (centres undefined)
not listed: [11] | [17] | [19]
inactive: all other assays above

CC(C)COC(=O)c1ccccc1C(=O)OCC(C)C
active: [1] 100 µM | [3] 73.4 µM | [5] 39.6 µM | [12] 167 µM | [18] 109 µM
not listed: [19]
inactive: all other assays above

CO[C@@H]1[C@H](OC(=O)NC(=O)CCl)CC[C@]2(CO2)[C@H]1[C@@]1(C)O[C@@H]1CC=C(C)C
active: [6] 47.8 µM
not listed: [11] | [19]
inactive: all other assays above

Clc1ccc(C(c2ccc(Cl)cc2)C(Cl)Cl)cc1
active: [3] 45.1 µM | [5] 19.3 µM | [6] 53.8 µM | [10] 45.9 µM | [11] 21.2 µM | [12] 49.4 µM | [17] 51.7 µM | [18] 50.6 µM
not listed: [19]
inactive: all other assays above

ClC1=C(Cl)[C@]2(Cl)[C@H]3[C@H]([C@@H]4C=C[C@H]3C4)[C@@]1(Cl)C2(Cl)Cl
active: [3] 33.4 µM | [5] 16.1 µM | [18] 33.4 µM
not listed: [11]
inactive: all other assays above

[O-][Cl+]O
not listed: [11] | [19]
inactive: all other assays above

O=[N+]([O-])c1ccc(Oc2ccc(Cl)cc2Cl)cc1
active: [1] 71.5 µM | [3] 28.3 µM | [18] 50.1 µM
not listed: [5] | [11] | [19]
inactive: all other assays above
